Records with an inconclusive call do not appear. A number with no mark means an inactive call. Activity calls are given as the source filed them. The call rests on the fitted dose curve; in most records, active means well fitted inhibition curve with a large enough effect; inconclusive means small, poorly fitted or top-dose-only effect; inactive means flat fitted curve, though single readings scatter.
These compounds were tested on Zika virus NS2B-NS3 protease (assay: Primary screen GU AMC qHTS for Zika virus inhibitors (AID 1347154;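 further: 0% = no-inhibitor control and -100% = no-enzyme control; nearly all actives have a fitted effect of over 70% in size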)). Conditions: Zika NS2B-NS3 unlinked protease, AMC fluorogenic substrate; series mostly up to 54.1 µM; activity change, negative = inhibition: at the top concentration.
Source text: Avindra Nath, Ph.D., National Institute of Neurological Disorders and Stroke (NINDS), Bethesda, MD
Radhakrishnan Padmanabhan, Ph.D., Georgetown University (GU), Washington D.C.
Zika Virus causes congenital defects, including microcephaly and is associated with Guillain-Barre syndrome, eningoencephalitis and myelitis in infected adult. […] Using a target-based approach, we hope to establish a screening paradigm to uncover novel, cell-active NS2B-NS3 protease (Zika Virus) specific inhibitors from NCATS' collection of small molecules using qHTS.
Early Translation Branch (ETB)
National Center for Advancing Translational Sciences (NCATS), Rockville, MD
National Institute of Health (NIH), Bethesda, Maryland
Padmanabhan lab provided the NS2B hydrophilic domain and NS3 protease domain in a noncovalent complex used for the unlinked assay. Control compound aprotinin is obtained from Thermo Scientific (#78432; Waltham, Massachusetts). NS2B-NS3 AMC substrate (Bz-Nle-Lys-Arg-Arg-AMC; Nle-KRR-AMC) purchased from Bachem (#I-1995; Torrance, CA). Ac-VKTGKR-AMC purchased from Genscript or Bachem, Ac-FAAGKR-AMC purchased from Genscript, Ac-GLVKRR-AMC purchased from Genscript, Ac-LKKR-AMC purchased from Genscript.
GU AMC unlinked NS2B-NS3 protease qHTS protocol
Briefly, 3 microL of Zika virus unlinked NS2B-NS3 protease (25 nM for linked final concentration), in assay buffer (10 mM Tris-HCl pH 8.0 with 0.01% Tween 20) was dispensed into a 1,536-well solid-bottom black plate (Greiner Bio One, Monroe, NC). […] Plates were then read immediately on a ViewLux High-throughput CCD imager (PerkinElmer, Waltham, MA) equipped with standard UV fluorescence optics (340(30) nm excitation, 450(20) nm emission) then incubated (room temperature, protected from light) for 15 minutes (~20% conversion). The change in fluorescence intensity over the 15-minute reaction period was normalized against no-inhibitor and no-enzyme controls and the resulting percent inhibition data were fitted to a 4-parameter Hill equation. Aprotinin was used as the intraplate control.

| Compound | activity change, negative = inhibition | Potency |
| --- | --- | --- |
| NC[C@H](CS(=O)(=O)O)c1ccc(Cl)cc1 | -2.83% |  |
| H-YGGFLRKYPK-OH | 17.1% [at 6.83 µM] |  |
| N[C@H](Cc1o[nH]c(=O)c1Cl)C(=O)O | 11% |  |
| CC[C@H](C)[C@H](NC(=O)[C@H](CCCN=C(N)N)NC(=O)[C@H](CCCN=C(N)N)NC(=O)[C@H](CC(C)C)NC(=O)[C@H](Cc1ccccc1)NC(=O)CNC(=O)CNC(=O)[C@@H](N)Cc1ccc(O)cc1)C(=O)O | 10.8% [at 6.83 µM] |  |
| CCCN(C/C=C/I)C1CCc2ccc(O)cc2C1 (stereo not given) | -19.2% |  |
| C[C@H]1O[C@@H](O[C@H]2[C@@H](O)C[C@H](O[C@H]3[C@@H](O)C[C@H](O[C@H]4CC[C@]5(C)C6CC[C@]7(C)[C@@H](C8=CC(=O)OC8)CC[C@]7(O)C6CC[C@@H]5C4)O[C@@H]3C)O[C@@H]2C)C[C@H](O)[C@@H]1O (stereo not given in full) | 13.7% |  |
| Clc1ccc(C2CC3CCC2N3)cn1 (stereo not given) |  | inactive |
| O=C(O)Cc1cccnc1C(=O)O |  | inactive |
| C=C(C)C1CCC(C)=CC1c1c(OC)cc(C)cc1OC (stereo not given) | 9.84% |  |
| O=C1/C(=C\c2ccccc2)C[C@@]2(O)[C@H]3Cc4ccc(O)c5c4[C@@]2(CCN3CC2CC2)[C@@H]1O5 | -9.17% |  |
| O=C(Cc1ccc(Cl)c(Cl)c1)N1CCCC[C@H]1CN1CCCC1 | 12.1% |  |
| COC(C/C=C/C=C/CC/C=C\CC(C)/C=C\C(=C/C(=O)O)CC(=O)O)/C(C)=C\C=C(/C)C(=O)O (stereo not given) | 8.89% [at 6.83 µM] |  |
| O=C1NC(=O)c2c1c1c3ccccc3n3c1c1c2c2ccccc2n1C1CCC3O1 | -1.18% |  |
| Cc1o[nH]c(=O)c1C[C@@H](N)C(=O)O | 5.87% |  |
| CCCCC[C@@H](/C=C/C=C\C/C=C\C/C=C\CCCC(=O)O)OO | 15.4% [at 0.59 µM] |  |
| CNCC(N)C(=O)O (stereo not given) | 11.2% |  |
| CP(=O)(O)CCCN |  | inactive |
| C=C1[C@@H](C)[C@H]2[C@H](Cc3ccccc3)NC(=O)[C@]23[C@H](OC(C)=O)/C=C/[C@](C)(O)C(=O)[C@@H](C)C/C=C/[C@H]3[C@@H]1O | 20.2% |  |
| CC(C)C[C@H](NC(=O)[C@H](Cc1ccccc1)NC(=O)CNC(=O)[C@H](CO)NC(=O)[C@@H](N)Cc1ccc(O)cc1)C(=O)N[C@H](C(=O)O)[C@H](C)O | 10.8% [at 6.83 µM] |  |
| C[C@@H](Cc1ccc(OCC(=O)O)cc1)NC[C@H](O)c1cccc(Cl)c1 | 10.1% |  |

| Compound | activity change, negative = inhibition | Potency |
| --- | --- | --- |
| CCOC(=O)c1ncn2c1[C@H]1CCCN1C(=O)c1cc(OC)ccc1-2 | 2% |  |
| CNCC/C=C/c1cccnc1 | 2.18% |  |
| CN1CC[C@@H]2CN3CCc4cccc(c43)[C@@H]2C1 | -13.2% |  |
| CC(CN)CC(=O)O (stereo not given) | -0.399% |  |
| CN(C(=O)Cc1ccc(Cl)c(Cl)c1)[C@H](CN1CCCC1)c1cccc(N=C=S)c1 | -4.74% |  |
| CCC(Sc1ccccc1)C(=O)OC1CC2CCC(C1)N2C (stereo not given) | -8.55% |  |
| C/C(=C\C=C/[C@@H](C)C(=O)O)[C@H]1CN[C@H](C(=O)O)[C@@H]1CC(=O)O | -1.59% |  |
| C[C@@]1(CO)[C@H](O)CC[C@@]2(C)[C@H]1CC[C@H]1C[C@@H]3C[C@@]12CC[C@]3(O)CO | 11.5% [at 104 µM] |  |
| NCCc1ccccc1 | 7.61% |  |
| O=C(/C=C/c1ccc(Cl)cc1)N[C@@]12CCC(=O)[C@@H]3Oc4c(O)ccc5c4[C@@]31CCN(CC1CC1)C2C5 | -6.27% |  |
| C=C(C)[C@H]1C2C(=O)O[C@H]1[C@H]1OC(=O)[C@@]34O[C@@H]3C[C@]2(O)[C@@]14C | 8.4% |  |
| N[C@@H](CCP(=O)(O)O)C(=O)O | 11.6% |  |
| COc1ccc(C[C@H]2NC[C@H](O)[C@@H]2OC(C)=O)cc1 | 5.28% |  |
| NCCCP(=O)(O)CC1CCCCC1 |  | inactive |
| O=C1NC(=O)c2c1c1c3ccccc3[nH]c1c1[nH]c3ccccc3c21 | 22.1% |  |
| CC(=O)O[C@@H]1CN2CCC1CC2 | 5.85% |  |
| CN1C(=O)CCS(=O)(=O)[C@H]1c1ccc(Cl)cc1 | 6.01% |  |
| Cc1ccc2c(c1)C1(CCN(CCc3nc(-c4ccccc4)oc3C)CC1)OC(=O)N2 | 9% |  |
| CC(C)[C@]1(O)[C@@H](OC(=O)c2ccc[nH]2)[C@@]2(O)[C@@]3(C)C[C@]4(O)O[C@@]5([C@H](O)[C@@H](C)CC[C@]35O)[C@@]2(O)C41C | 15% |  |
| CCCCCCCCCCCCCCCC(=O)OC[C@H](COP(=O)([O-])OCC[N+](C)(C)C)OC(C)=O | 9.56% [at 6.83 µM] |  |
